Data published in PubChem BioAssay (NCI).
This is part of a sample that, as a whole, favours compounds with a hit. Of some 83,000 tested, about 20% had one in any assay.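 In brief: 96-well plates, 48 h treatment, single concentration, percent growth endpoint.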 Unmarked numbers belong to inactive results. Activity calls are given as the source filed them. Rule for the calls: active = growth percent below 10; inactive = the rest.

Each molecule was assayed on MCF7 breast (assay: NCI-60 one-dose screen, 48 h (100 = growth as untreated, 0 = no growth, -100 = all killed)). Conditions: 10 µM.

Row | Structure (SMILES) | growth
1 | O=C(/C=C/c1ccco1)c1nc2ccccc2n1Cc1ccc(Br)cc1 | 2.72% (active)
2 | O=C(/C=C/c1ccco1)c1nc2ccccc2n1Cc1ccc(F)cc1 | 8.93% (active)
3 | COc1cc2cc(C(=O)N3C[C@@H](CCl)c4c3cc(OC(=O)N3CCN(C)[C@@H]5CSSC[C@@H]53)c3ccccc43)[nH]c2c(OC)c1OC | -8.94% (active)
4 | C#CC[Se]C(=O)c1ccc2n[se]nc2c1 | 31.6%
5 | O=C(/C=C/c1ccc(Cl)cc1Cl)c1nc2ccccc2n1Cc1ccc(F)cc1 | 5.98% (active)
6 | O=C(/C=C/c1ccc(Cl)cc1)c1nc2ccccc2n1Cc1ccc(Br)cc1 | 9.41% (active)
7 | CCOP(=O)(OCC)C(NC(C)=O)C(=O)SCCN (stereo unspecified) | 95.5%
8 | COc1cc2cc(C(=O)N3C[C@@H](CCl)c4c3cc(OC(=O)N3CCN(C)[C@@H]5CSSC[C@H]53)c3ccccc43)[nH]c2c(OC)c1OC | -56.2% (active)
9 | COc1ccc2cc([C@H](C)C(=O)[Se]CCC#N)ccc2c1 | -8.25% (active)
10 | CC12OOC(C)(OO1)C2CCC(=O)OCCNc1ccnc2cc(Cl)ccc12 (stereo unspecified) | 24.2%
11 | CC(C)N=C([Se])NC(=O)c1cccs1 | 1.79% (active)
12 | Cc1ccc2[nH]c(=S)n(-c3ccc(F)cc3)c(=O)c2c1 | 95%
13 | CCOC(=O)C1=C(Nc2ccccc2)C(=O)OC12C(=O)Nc1ccccc12 (stereo unspecified) | 95.6%
14 | CC12CCC3(CCC(=O)NCCCNc4ccnc5cc(Cl)ccc45)[C@@](C)(OO[C@]3(C)O1)O2 | 9.36% (active)
15 | CC[C@]12C=CCN3CC[C@@]4(c5ccc(OC)cc5N(C)[C@H]4[C@@](O)(C(=O)OC)[C@@H]1OC(=O)CCCC[P+](C1CCCCC1)(C1CCCCC1)C1CCCCC1)[C@@H]32 | -64.2% (active)
16 | CC(=O)Oc1ccccc1C(=O)[Se]C(=NC(C)C)NC(C)C | -55% (active)

Row | Structure (SMILES) | growth
17 | COCCOCCOCCOc1ccc(-n2cc(CCCN(CCNc3ccnc4cc(Cl)ccc34)C(=O)CCC(=O)O[C@@H]3O[C@@H]4OC5(C)CC[C@H]6[C@H](C)CC[C@@H]([C@H]3C)[C@@]46OO5)nn2)cc1 | 22.2%
18 | C[C@H]1[C@@H](CC(=O)N[C@@H](Cc2coc3ccccc23)B(O)O)O[C@@H]2OC3(C)CC[C@H]4[C@H](C)CC[C@@H]1[C@@]24OO3 | 12%
19 | COP(=O)(CC(F)(F)C(F)(F)F)OC | 3.91% (active)
20 | CC12OOC(C)(OO1)C2CCC(=O)NCCNc1ccnc2cc(Cl)ccc12 (stereo unspecified) | 82.3%
21 | CC[C@]12C=CCN3CC[C@@]4(c5ccc(OC)cc5N(C)[C@H]4[C@@](O)(C(=O)OC)[C@@H]1OC(=O)CCC[P+](c1ccc(C)cc1)(c1ccc(C)cc1)c1ccc(C)cc1)[C@@H]32 | -76.3% (active)
22 | CC(C)N=C([Se])NC(=O)c1ccccc1 | -29.1% (active)
23 | CC[C@]12C=CCN3CC[C@@]4(c5ccc(OC)cc5N(C)[C@H]4[C@@](O)(C(=O)OC)[C@@H]1OC(=O)CCC[P+](C1CCCCC1)(C1CCCCC1)C1CCCCC1)[C@@H]32 | -72.2% (active)
24 | CC1=C(COCCOC(=O)c2ccc(S(=O)(=O)F)cc2)C2=C(C)C3(CC3)[C@@](C)(O)C(=O)C2=C1 | 10.9%
25 | CC[C@]12C=CCN3CC[C@@]4(c5ccc(OC)cc5N(C)[C@H]4[C@@](O)(C(=O)OC)[C@@H]1OC(=O)CCCC[P+](c1ccc(OC)cc1)(c1ccc(OC)cc1)c1ccc(OC)cc1)[C@@H]32 | -82.6% (active)
26 | CC1=C(CCC=NNC(N)=O)C2=C(C)C3(CC3)[C@@](C)(O)C(=O)C2=C1 | -74.8% (active)
27 | CC[C@@]12CC(C(=O)OC)=C3Nc4cc5c(cc4[C@@]34CCN(C[C@H]3O[C@H]31)[C@@H]24)[C@@H]1[C@H](O5)[C@@H](O)[C@@]2(CC)CC(C(=O)OC)=C3Nc4cc(OC)ccc4[C@@]34CCN1[C@@H]24 | 2.22% (active)
28 | CCOP(=O)(CC(F)(F)C(F)(F)F)OCC | 9.98% (active)
29 | CC1=C2C(=C[C@@](C)(COP(=O)(Oc3ccccc3)Oc3ccccc3)[C@@H]2O)C(=O)[C@@](C)(O)C12CC2 | 4.25% (active)
30 | CC(=O)Oc1ccccc1C(=O)NC([Se])=NC1CCCCC1 | 1.18% (active)
31 | C[C@H]1[C@H](OC(=O)CCC(=O)N(CCCc2cn(-c3ccc(CN4CCOCC4)cc3)nn2)CCNc2ccnc3cc(Cl)ccc23)O[C@@H]2OC3(C)CC[C@H]4[C@H](C)CC[C@@H]1[C@@]24OO3 | 11.2%
